In PubChem BioAssay:
The source made the active and inactive calls.

Assays:
[1] = tested on: Human papillomavirus type 1a protein E7 (residues 44-93); assay: HPV1a E7 fragment binders on microarrays, primary screen, biochemical, small-molecule microarray, residues 44-93, 635 nm fluorescence (AID 1108); details: small-molecule microarray binding, fluorescence 635 nm; higher = more signal;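 also: E7 fragment applied at 1 µg/mL in TBST for 1 h at 4 C; score combines spot fluorescence with its signal to noise ratio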
[2] = modulators of HCV replicon luciferase signal, primary screen, HCV replication inhibitor project, Huh7 cells, luciferase reporter (AID 1109); details: 48 h, higher = more signal;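 also: huh7 hepatoma cells harbouring a luciferase neomycin HCV replicon reporter; luciferase luminescence as measure of HCV replicon replication; test concentration not given here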
[3] = target: Left-right determination factor 2 (Homo sapiens) (UniProt O00292); assay: LEFTY2 binders on small-molecule microarrays, primary screen, biochemical, small-molecule microarray, 635 nm fluorescence scan (AID 1110); details: LEFTY2 binding, higher = more signal
Left-right determination factor 2 (Homo sapiens), sequence (O00292 whole entry, looked up): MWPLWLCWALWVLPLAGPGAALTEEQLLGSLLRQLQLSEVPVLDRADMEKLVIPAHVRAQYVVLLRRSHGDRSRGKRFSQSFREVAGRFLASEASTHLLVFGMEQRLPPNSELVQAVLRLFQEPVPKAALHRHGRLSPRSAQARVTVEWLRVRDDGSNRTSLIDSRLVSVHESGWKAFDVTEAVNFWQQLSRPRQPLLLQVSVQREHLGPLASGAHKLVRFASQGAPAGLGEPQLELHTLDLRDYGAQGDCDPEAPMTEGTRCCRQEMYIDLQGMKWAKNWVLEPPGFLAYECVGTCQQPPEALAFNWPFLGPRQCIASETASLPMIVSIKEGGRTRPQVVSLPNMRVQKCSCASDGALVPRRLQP

[4] = target: Calmodulin-1 (Homo sapiens) (UniProt P0DP23); assay: CALM1 binders on microarrays, EGTA buffer, profiling panel, biochemical, small-molecule microarray, Cy5-labelled CALM1 (AID 1111); details: Cy5-CALM1 binding fluorescence, higher = more signal;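 also: labelled calmodulin applied in Tris saline Tween buffer holding calcium plus EGTA and DTT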
[5] = target: Calmodulin-1 (Homo sapiens) (UniProt P0DP23); assay: calcium-bound CALM1 binders on microarrays, profiling panel, artefact control for SMM control-protein annotation, biochemical, small-molecule microarray, Cy5-labelled CALM1, plus calcium (AID 1112); details: Cy5-CALM1 binding fluorescence, higher = more signal;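 also: score merges spot fluorescence with signal to noise from triplicate slides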
[6] = small-molecule microarray binders of probe aWnt5a, primary screen, biochemical, biotinylated probe, 635/667 nm fluorescence (AID 1113); details: higher = more signal;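 also: score merges 667 nm fluorescence intensity with signal-to-noise per printed feature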
[7] = small-molecule microarray binders of probe aShh, primary screen, biochemical, biotinylated probe, 635/667 nm fluorescence (AID 1114); details: higher = more signal;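 also: probe is biotin-labelled aShh protein from a stem cell growth factor screen; measures binding of labelled protein to compounds printed on the slide; score merges feature fluorescence at 667 nm with signal-to-noise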
[8] = small-molecule microarray binders of probe aNog, primary screen, biochemical, biotinylated probe, 635/667 nm fluorescence (AID 1115); details: higher = more signal;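 also: probe is biotinylated aNog protein used at 0.15 µg/mL for 1 h at 4 C; z-score combines 667 nm fluorescence of each spot with its signal to noise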
[9] = target: Torsin-1A-interacting protein 1 (Homo sapiens) (UniProt Q5JTV8); assay: LAP1 binders from COS7 cell lysate, primary screen, small-molecule microarray, 635/667 nm fluorescence (AID 1116); details: COS7-hLAP1 lysate binding, 635 nm fluorescence, higher = more signal
Torsin-1A-interacting protein 1 (Homo sapiens), sequence (Q5JTV8 whole entry, looked up): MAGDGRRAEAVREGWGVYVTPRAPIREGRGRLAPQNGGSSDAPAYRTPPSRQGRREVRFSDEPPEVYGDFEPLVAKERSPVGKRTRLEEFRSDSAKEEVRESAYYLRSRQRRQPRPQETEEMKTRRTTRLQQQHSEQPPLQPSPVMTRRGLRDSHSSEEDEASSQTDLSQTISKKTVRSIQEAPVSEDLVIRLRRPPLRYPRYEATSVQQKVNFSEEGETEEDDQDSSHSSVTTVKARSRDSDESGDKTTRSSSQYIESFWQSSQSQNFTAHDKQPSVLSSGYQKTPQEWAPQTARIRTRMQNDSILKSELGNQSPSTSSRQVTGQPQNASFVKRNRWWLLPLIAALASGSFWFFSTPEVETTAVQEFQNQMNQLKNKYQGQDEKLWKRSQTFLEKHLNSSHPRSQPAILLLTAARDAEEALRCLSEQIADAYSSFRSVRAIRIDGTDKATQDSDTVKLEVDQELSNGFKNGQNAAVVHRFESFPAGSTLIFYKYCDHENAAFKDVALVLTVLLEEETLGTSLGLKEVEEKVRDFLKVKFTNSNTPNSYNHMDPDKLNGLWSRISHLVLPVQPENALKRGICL

[10] = target: Alpha-bungarotoxin (Bungarus multicinctus) (UniProt P60615); assay: alpha-bungarotoxin binders on microarray, profiling panel, artefact control for SMM control protein annotation, biochemical, small-molecule microarray, Alexa647 label, 635/667 nm fluorescence (AID 1117); details: alpha-BTX-A647 binding fluorescence, higher = more signal
Alpha-bungarotoxin (Bungarus multicinctus), sequence (P60615 whole entry, looked up): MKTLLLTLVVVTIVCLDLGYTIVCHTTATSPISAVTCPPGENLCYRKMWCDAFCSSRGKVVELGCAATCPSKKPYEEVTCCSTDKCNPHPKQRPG

Albumin (Bos taurus) = Albumin (Bos taurus) (UniProt P02769); assay: bovine serum albumin binders on microarray, profiling panel, artefact control for SMM control protein annotation, biochemical, small-molecule microarray, Alexa647 label, 635/667 nm fluorescence (AID 1118); details: BSA-A647 binding, fluorescence 635 nm, higher = more signal;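 also: score merges 667 nm emission intensity and signal-to-noise per printed compound spot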
Albumin (Bos taurus), sequence (P02769 whole entry, looked up): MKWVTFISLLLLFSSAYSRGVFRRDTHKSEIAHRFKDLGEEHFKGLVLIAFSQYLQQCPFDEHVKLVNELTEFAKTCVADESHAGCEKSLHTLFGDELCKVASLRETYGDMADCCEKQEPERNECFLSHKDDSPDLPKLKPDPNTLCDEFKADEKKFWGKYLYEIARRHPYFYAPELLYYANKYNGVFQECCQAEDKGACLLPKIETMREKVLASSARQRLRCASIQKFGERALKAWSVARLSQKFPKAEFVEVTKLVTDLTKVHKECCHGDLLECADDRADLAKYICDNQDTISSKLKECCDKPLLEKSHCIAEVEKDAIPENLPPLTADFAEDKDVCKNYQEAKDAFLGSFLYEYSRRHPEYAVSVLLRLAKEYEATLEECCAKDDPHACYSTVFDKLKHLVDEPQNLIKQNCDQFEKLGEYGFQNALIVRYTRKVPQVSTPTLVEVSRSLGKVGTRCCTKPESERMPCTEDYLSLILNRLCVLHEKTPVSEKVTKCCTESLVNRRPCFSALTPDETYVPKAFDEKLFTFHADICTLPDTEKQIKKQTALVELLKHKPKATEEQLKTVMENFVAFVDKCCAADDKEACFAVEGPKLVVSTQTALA

[11] = small-molecule microarray binders of probe aXIP, primary screen, biochemical, NeuroSMM set, 635/667 nm fluorescence (AID 1119); details: higher = more signal, called active from +8 up or from −8 down;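 also: probe is the protein aXip251-270 applied at 1 µg/mL to compound-printed slides; binding of probe to printed compounds measured as 667 nm fluorescence plus signal to noise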
[12] = small-molecule binders of probe aNOTCH3, primary screen, biochemical, small-molecule microarray, 635/667 nm fluorescence (AID 1120); details: higher = more signal;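 also: probe is a biotin-tagged antibody raised against NOTCH3 rather than NOTCH3 protein; score merges spot fluorescence near 667 nm with spot signal to noise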
[13] = small-molecule binders of probe aNOTCH2, primary screen, biochemical, small-molecule microarray, 635/667 nm fluorescence (AID 1121); details: higher = more signal;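 also: score merges feature fluorescence read at 667 nm with its signal to noise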
[14] = target: Carbonic anhydrase 2 (Homo sapiens) (UniProt P00918); assay: CAII small-molecule binders, profiling panel, biochemical, small-molecule microarray, Alexa647-labelled CAII (AID 1122); details: CAII-A647 binding fluorescence, higher = more signal
[15] = COS7 lysate on small-molecule microarray, probe aHis, 635 nm (AID 1123); details: COS7 cell lysate, fluorescence, higher = more signal;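 also: z-score combines 667nm fluorescence intensity with signal-to-noise per printed compound spot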
[16] = compound binding in COS7 lysate, probe aLAP1, primary screen, cell lysate, small-molecule microarray (AID 1124); details: probe aLAP1, fluorescence, higher = more signal;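 also: lysate comes from COS7 cells expressing LAP1 and is applied at 0.3 µg/mL; score merges spot fluorescence near 667 nm with signal-to-noise over triplicate slides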
Sam68 (KHDRBS1) = assay: Sam68 small-molecule binders, primary screen, biochemical, small-molecule microarray, 635 nm fluorescence (AID 1125); details: small-molecule microarray binding, higher = more signal;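 also: score merges 667 nm channel intensity with signal to noise over triplicate slides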
[17] = tested on: Chordin-like protein 2 (CHRDL2); assay: CHRDL2 small-molecule binders, primary screen, biochemical, small-molecule microarray, 635 nm fluorescence (AID 1126); details: small-molecule microarray binding, fluorescence 635 nm; higher = more signal;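 also: printed compound slides probed with Chrdl2 protein at 4 µg/mL for 1 h at 4 C; score merges 667 nm emission intensity with signal to noise over three replicate slides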
[18] = target: Concanavalin-A (Canavalia ensiformis) (UniProt P02866); assay: ConA small-molecule binders, primary screen, artefact control for SMM control protein annotation, biochemical, small-molecule microarray, Alexa647 label, 635 nm (AID 1127); details: ConA-A647 binding fluorescence, higher = more signal;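 also: z combines 667 nm emission intensity with signal-to-noise across three replicate slides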
Concanavalin-A (Canavalia ensiformis), sequence (P02866 whole entry, looked up): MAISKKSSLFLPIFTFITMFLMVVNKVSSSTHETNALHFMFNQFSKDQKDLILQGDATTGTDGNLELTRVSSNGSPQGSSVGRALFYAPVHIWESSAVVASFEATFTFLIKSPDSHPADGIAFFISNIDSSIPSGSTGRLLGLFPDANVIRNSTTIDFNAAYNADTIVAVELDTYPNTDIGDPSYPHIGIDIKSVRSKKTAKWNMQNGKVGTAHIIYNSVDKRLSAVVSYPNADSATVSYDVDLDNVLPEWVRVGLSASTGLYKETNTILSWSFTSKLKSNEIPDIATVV

| SMILES | composite z-score [1] | z-score [2] | composite z-score [3] | composite z-score [4] | composite z-score [5] | composite z-score [6] | composite z-score [7] | composite z-score [8] | composite z-score [9] | composite z-score [10] | composite z-score (Albumin (Bos taurus)) | composite Z-score [11] | composite z-score [12] | composite z-score [13] | composite z-score [14] | composite z-score [15] | composite z-score [16] | composite z-score (Sam68 (KHDRBS1)) | composite z-score [17] | composite z-score [18] |
| --- | --- | --- | --- | --- | --- | --- | --- | --- | --- | --- | --- | --- | --- | --- | --- | --- | --- | --- | --- | --- |
| Cc1c(NC(=O)/C(C#N)=C/C=C/c2ccccc2)c(=O)n(-c2ccccc2)n1C | -0.353 | -0.683 | 0.277 | 0.193 | -0.0357 | -0.145 | -0.416 | -0.49 | -0.296 | 0.754 | 0.566 | 0.54 (inactive) | 0.0859 | 0.136 | 0.682 | 0.811 | -0.195 | -0.144 | 0.427 | 0.802 |
| CCCNC(=O)[C@@]1(C)c2ccccc2C(=O)N(Cc2ccc(OC(F)(F)F)cc2)[C@H]1c1ccc(CO)cc1 | -0.481 | -0.16 | -0.808 | 0.149 | -0.124 | -0.0685 | -0.222 | 0.597 | 1.28 | 0.0855 | 0.132 | 2.11 (inactive) | -0.0397 | -0.0035 | 0.267 | -0.517 | 0.727 | 0.565 | -0.602 | 0.949 |
| O=C(NCc1ccccc1)[C@@H]1c2ccccc2C(=O)N(C2CCCCC2)[C@H]1c1ccc(CO)cc1 | 1.47 | -0.166 | -0.379 | -0.576 | -0.545 | -0.104 | -0.247 | -0.282 | 0.089 | -0.09 | 0.654 | 0.142 (inactive) | -0.112 | -0.286 | 0.795 | 0.642 | 1.78 | 0.467 | -0.475 | 0.335 |
| CCCNC(=O)[C@@]1(C)c2ccccc2C(=O)N(Cc2cc(C(F)(F)F)cc(C(F)(F)F)c2)[C@H]1c1ccc(CO)cc1 | 1.23 | -1.16 | -0.657 | 0.0189 | 0.168 | 0.0377 | -0.297 | -0.158 | 1.61 | 0.919 | -0.549 | 0.147 (inactive) | -0.198 | -0.114 | 0.671 | 1.68 | 0.458 | 0.356 | -1.08 | -0.082 |
| CC(C)OC(=O)C1=CCC(c2cccc(Cl)c2)O1 (stereo not given) | 1.07 | -2.34 | -1.44 | 0.222 | 0.45 | 0.0654 | 0.16 | -0.347 | 0.0025 | 0.274 | 0.569 | 0.403 (inactive) | -0.36 | -0.169 | 0.848 | 2.72 | -0.157 | 0.649 | -1.72 | 0.417 |
| C=C(C(=O)CC[C@@H](OC(=O)c1cccnc1)c1ccc(CO)o1)C(C)C | 1.03 | -1.24 | 0.46 | -0.478 | -0.835 | -0.139 | -0.0701 | 0.337 | 1.35 | 0.346 | 0.0207 | 0.278 (inactive) | 0.101 | -0.0698 | 0.614 | 0.583 | 0.697 | 1.24 | 0.584 | 0.383 |
| CO[C@H]1O[C@H](CO)[C@@H](OC(=O)Nc2ccc(C(F)(F)F)cc2)[C@H](OC(=O)Nc2ccccc2)[C@@H]1OC(=O)Nc1ccccc1 | 1.34 | 0.0041 | 0.003 | 1.08 | -0.778 | 0.0887 | -0.102 | -0.305 | 1.01 | 0.462 | 0.533 | 0.291 (inactive) | 0.217 | 0.0405 | 0.527 | 2.31 | -0.0098 | 1.29 | -0.28 | 1.16 |
| C=CCOC(=O)[C@H]1[C@@H]2C(=O)O[C@@H](c3ccccc3)[C@@H](c3ccccc3)N2[C@@H](c2ccc(OCCOC(=O)[C@@H]3C[C@@H]4C(=O)NCC(=O)N4[C@@H]3c3ccc(O)cc3)cc2)[C@]12C(=O)Nc1ccc(I)cc12 | 1.37 | -1.59 | 1.04 | 1.56 | 0.341 | -0.0519 | 0.131 | -0.412 | 1.14 | 1.52 | 0.733 | 1.05 (inactive) | 0.0435 | -0.0583 | 0.647 | 1.71 | 0.888 | 1.3 | 1.09 | 1.14 |
| COCCOC(=O)N1C(=O)[C@@]2(c3ccccc31)[C@H](c1ccc(O)cc1)N1[C@H](c3ccccc3)[C@H](c3ccccc3)OC(=O)[C@H]1[C@@H]2C(N)=O | -1.11 | -0.823 | -0.827 | -0.284 | -0.0872 | -0.0256 | 0.0899 | -0.346 | -0.571 | -0.448 | 0.436 | 0.313 (inactive) | -0.27 | -0.114 | 0.711 | 0.531 | -0.0821 | -0.764 | -1.04 | 0.035 |
| CN(C)CCCCCCNC(=O)[C@@H]1C[C@@H]2C(=O)NCC(=O)N2[C@@H]1c1cccc(OCCO)c1 | 1.12 | -0.358 | 1.36 | 0.138 | -0.708 | -0.0222 | 0.0948 | 0.107 | 1.88 | -0.0783 | -0.615 | 1.04 (inactive) | 0.113 | -0.0519 | 0.63 | 2.54 | 0.212 | 1.3 | 1.35 | 1.22 |
| C=CCN1C(=O)[C@]2(COC(c3ccc(OCCCO)cc3)=N2)Cc2ccccc21 | 1.17 | -0.347 | -0.352 | -0.0567 | 0.0613 | 0.227 | 0.0253 | 0.795 | 2.59 | 1.48 | 0.284 | -0.586 (inactive) | -0.0362 | -0.0583 | 0.627 | 2.78 | 1.11 | 0.487 | 0.0453 | 0.953 |
| C=CCC(OC(C)=O)[C@@H]1[C@@H](N(Cc2ccc(-c3cccc(C(F)(F)F)c3)o2)C(=O)Cc2ccc(OC)cc2)c2cc(OCCCO)ccc2N1C(=O)Cc1ccc(OC)cc1 (stereo not given in full) | -0.641 | -1.46 | -0.606 | -0.503 | -1.26 | -0.203 | -0.0035 | -0.196 | -0.347 | -0.132 | 0.478 | -0.784 (inactive) | -0.193 | -0.193 | 0.158 | 0.043 | -0.39 | -0.399 | 0.292 | -0.947 |
| COC(=O)[C@@]1(Cc2ccccc2)[C@H]2c3cc(C(=O)N(C)C)n(Cc4cc(F)c(F)c(F)c4)c3C[C@H]2CN1C(=O)c1ccccc1 | 1.28 | -1.87 | -0.762 | 1.39 | 0.449 | 0.216 | 0.415 | 1.79 | 0.845 | 0.517 | 1.04 | -0.389 (inactive) | 0.692 | 0.289 | 0.656 | 2.8 | 0.525 | 1.32 | -0.801 | 0.953 |
| O=C1C2C=CC(C(O)c3ccccn3)N(Nc3ccccc3F)C2C(=O)N1c1ccccc1 (stereo not given) | 0.642 | 0.426 | 0.0355 | -0.116 | -0.332 | -0.0685 | 0.0278 | -0.216 | 0.0065 | 0.231 | 0.127 | -0.21 (inactive) | -0.0918 | -0.111 | 0.766 | 0.596 | 0.753 | 0.0702 | 0.194 | 0.634 |
| C=CCN1C(=O)[C@]2(Cc3ccccc31)N=C(c1ccc(OCCCO)cc1)O[C@@H]2c1ccccc1 | 1.41 | -2.74 | 0.319 | 0.731 | -0.313 | 0.219 | -0.108 | 0.431 | 1.75 | 0.152 | -0.171 | 2.13 (inactive) | 0.0562 | 0.121 | 0.253 | 2.37 | 0.339 | 0.965 | 0.569 | 1.08 |
